# Records with an inconclusive call do not appear. Active and inactive are the calls of the source. Rule for the calls, unless noted: active = hit-call score of the fitted dose curve at least 0.9, where 1 is the maximum; inconclusive = response in the unintended direction; inactive = score below 0.9.
# Columns and labels:
# [1] = system: Sodium/Iodide Symporter (NIS), SLC5A5 (gene 6528); assay: CPHEA_Stoker_NIS_Inhibition_RAIU: CPHEA's Radioactive Iodide Uptake (RAIU) Assay for Sodium/Iodide Symporter (NIS) Inhibition, Stoker and Laws Labs (AID 2283841)
# Outline: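 Iodide uptake through human NIS is measured in an engineered HEK293T line. Cells take up 125I (329pM final) for 2 hours at room temperature alongside chemicals at 0.001–100uM. Retained radioactivity is counted, and the signal is expressed against DMSO controls.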
# [2] = CPHEA_Stoker_NIS_Cytotoxicity: Cytotoxicity Assessment for CPHEA's Radioactive Iodide Uptake (RAIU) Assay for Sodium/Iodide Symporter (NIS) Inhibition, Stoker and Laws Labs (AID 2283897);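 for AC50: active means loss of ATP signal versus DMSO meaning cytotoxicity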
# Outline: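 ATP luminescence (Cell Titer Glo) measured viability, with loss of signal normalized to DMSO controls. Cells: hNIS-HEK293T-EPA, seeded 40 hours prior. Dosing: 0.001–100uM, 2 hours, room temperature, uptake buffer pH 7.4.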
# [3] = system: frog Estrogen Receptor (ER), gene 398734; assay: ATG_frER1_XSP2: Attagene TRANS-FACTORIAL Multi-Species (XSP2) HepG2 Assay for frog Estrogen Receptor (ER) (AID 2283821);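 note: hits raise reporter mRNA above DMSO baseline so potency means agonist or activator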
# Outline: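 HepG2, transient MRTU transfection, chimeric NR-GAL4/UAS reporters; 24 h compound exposure, 24-well. Readout: reporter mRNA via RT-PCR + capillary electrophoresis, fluorescence. Positive fit vs DMSO baseline.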
# [4] = system: zebrafish Estrogen Receptor (ER2b), gene 317733; assay: ATG_zfER2b_XSP2: Attagene TRANS-FACTORIAL Multi-Species (XSP2) HepG2 Assay for zebrafish Estrogen Receptor (ER2b) (AID 2283823);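 note: fitted upward as reporter gain over DMSO so potency reflects activation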
# Outline: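 Transfect HepG2 with GAL4-UAS reporter constructs; dose chemicals, 24 h; isolate RNA, RT-PCR, FAM-label, HpaI digest; capillary electrophoresis. Gain-of-signal vs DMSO.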
# [5] = system: frog Androgen Receptor (AR), gene 399456; assay: ATG_frAR_XSP2: Attagene TRANS-FACTORIAL Multi-Species (XSP2) HepG2 Assay for frog Androgen Receptor (AR) (AID 2283824);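 note: actives raise reporter signal above DMSO so AC50 reflects agonist-like induction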
# Outline: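 HepG2 cells transiently transfected with GAL4-UAS reporter units and frog (Xenopus laevis) AR-Gal4 chimera; reporter mRNA measured 24 h after dosing by RT-PCR and capillary electrophoresis. Gain of signal fitted relative to DMSO baseline.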
# [6] = molecular target: Estrogen receptor (Homo sapiens) (UniProt P03372); assay: ATG_hERa_XSP2: Attagene TRANS-FACTORIAL Multi-Species (XSP2) HepG2 Assay for human Estrogen Receptor (ERa) (AID 2283827)
# Sequence of Estrogen receptor (Homo sapiens) (P03372 whole entry, looked up, the tested form may be a part): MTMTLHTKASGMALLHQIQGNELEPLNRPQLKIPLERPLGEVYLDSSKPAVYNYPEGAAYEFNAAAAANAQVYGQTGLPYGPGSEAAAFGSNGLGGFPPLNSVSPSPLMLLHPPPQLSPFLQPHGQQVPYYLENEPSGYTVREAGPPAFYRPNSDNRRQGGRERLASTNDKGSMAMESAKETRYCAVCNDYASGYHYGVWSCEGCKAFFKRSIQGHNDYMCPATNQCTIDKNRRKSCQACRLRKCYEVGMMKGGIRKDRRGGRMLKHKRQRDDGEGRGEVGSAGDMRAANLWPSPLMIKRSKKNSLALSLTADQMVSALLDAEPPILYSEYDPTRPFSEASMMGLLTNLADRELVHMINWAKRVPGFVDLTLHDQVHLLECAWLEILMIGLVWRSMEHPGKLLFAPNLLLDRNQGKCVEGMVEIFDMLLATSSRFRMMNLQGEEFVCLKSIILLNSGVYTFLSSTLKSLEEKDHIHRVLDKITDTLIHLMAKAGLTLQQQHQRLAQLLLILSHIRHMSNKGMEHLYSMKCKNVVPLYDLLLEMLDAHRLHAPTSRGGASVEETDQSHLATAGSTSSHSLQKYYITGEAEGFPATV
# Outline: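 HepG2 cells transiently transfected with multiplexed GAL4-UAS reporters driven by chimeric receptor-Gal4 proteins, dosed 24 h with 3 nM 6-alpha-fluorotestosterone and 1.5 nM norgestrel present. Reporter mRNA by RT-PCR and capillary electrophoresis; gain-of-signal fit versus DMSO.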
# [7] = system: frog Estrogen Receptor (ER2), gene 100174814; assay: ATG_frER2_XSP2: Attagene TRANS-FACTORIAL Multi-Species (XSP2) HepG2 Assay for frog Estrogen Receptor (ER2) (AID 2283828)
# Outline: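 Human liver HepG2, transient MRTU transfection (TRANS format, exogenous NR–Gal4). 24 h cpd exposure. Total RNA → RT → PCR → FAM label → HpaI cut → CE. Positive direction vs DMSO.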
# [8] = molecular target: Peroxisome proliferator-activated receptor gamma (Homo sapiens) (UniProt P37231); assay: ATG_hPPARg_XSP2: Attagene TRANS-FACTORIAL Multi-Species (XSP2) HepG2 Assay for human Peroxisome Proliferator-activated Receptor gamma (PPARg) (AID 2283829);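 note: actives raise reporter mRNA above DMSO so AC50 reflects PPARg activation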
# Sequence of Peroxisome proliferator-activated receptor gamma (Homo sapiens) (P37231 whole entry, looked up, the tested form may be a part): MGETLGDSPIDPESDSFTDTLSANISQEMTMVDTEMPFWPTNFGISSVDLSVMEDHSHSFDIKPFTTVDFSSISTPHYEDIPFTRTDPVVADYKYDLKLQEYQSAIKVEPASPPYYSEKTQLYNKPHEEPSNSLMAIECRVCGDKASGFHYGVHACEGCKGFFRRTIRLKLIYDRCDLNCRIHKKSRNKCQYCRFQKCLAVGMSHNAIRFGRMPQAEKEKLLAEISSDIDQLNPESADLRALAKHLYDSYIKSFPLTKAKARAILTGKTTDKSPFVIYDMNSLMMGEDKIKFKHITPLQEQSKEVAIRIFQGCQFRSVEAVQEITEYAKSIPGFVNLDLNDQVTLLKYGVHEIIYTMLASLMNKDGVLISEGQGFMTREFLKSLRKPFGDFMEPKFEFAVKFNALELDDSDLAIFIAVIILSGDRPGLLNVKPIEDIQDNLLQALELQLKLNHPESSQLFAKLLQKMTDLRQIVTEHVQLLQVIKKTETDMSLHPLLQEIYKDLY
# Outline: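 Transient MRTU transfection, HepG2; TRANS format (exogenous NR-Gal4 chimeras). 24 h chemical exposure with 3 nM 6-alpha-fluorotestosterone and 1.5 nM norgestrel present. Readout: reporter mRNA via RT-PCR/CE fluorescence, up-direction vs DMSO.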
# [9] = molecular target: Nuclear receptor subfamily 1 group I member 2 (Mus musculus) (UniProt O54915); assay: ATG_mPXR_XSP2: Attagene TRANS-FACTORIAL Multi-Species (XSP1) HepG2 Assay for mouse Pregnane X Receptor (PXR) (AID 2283831)
# Sequence of Nuclear receptor subfamily 1 group I member 2 (Mus musculus) (O54915 whole entry, looked up, the tested form may be a part): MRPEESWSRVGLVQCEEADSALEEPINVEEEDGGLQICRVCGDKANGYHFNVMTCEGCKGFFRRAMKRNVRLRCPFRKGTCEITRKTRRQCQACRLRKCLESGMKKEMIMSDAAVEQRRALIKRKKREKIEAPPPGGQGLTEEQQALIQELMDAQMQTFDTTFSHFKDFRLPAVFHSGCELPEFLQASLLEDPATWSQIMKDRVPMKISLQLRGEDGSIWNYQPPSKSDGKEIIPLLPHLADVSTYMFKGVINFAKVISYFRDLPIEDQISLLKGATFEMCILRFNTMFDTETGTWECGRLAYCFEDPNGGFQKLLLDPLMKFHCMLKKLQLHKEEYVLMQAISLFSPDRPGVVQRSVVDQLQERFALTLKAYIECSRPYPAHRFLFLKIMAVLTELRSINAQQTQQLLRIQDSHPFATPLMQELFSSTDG
# Outline: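 Transient HepG2 transfection, multiplexed GAL4-UAS reporters, NR-GAL4 chimeras. 24 h compound exposure. Readout: reporter mRNA, RT-PCR, fluorescent capillary electrophoresis; positive direction vs DMSO baseline.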
# [10] = molecular target: zebrafish Thyroid Hormone Receptor alpha (TRa), thraa (gene 30670) (UniProt Q98867); assay: ATG_zfTRa_XSP2: Attagene TRANS-FACTORIAL Multi-Species (XSP1) HepG2 Assay for zebrafish Thyroid Hormone Receptor alpha (TRa) (AID 2283832);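 note: actives raise zebrafish TRa-Gal4 reporter transcript above DMSO baseline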
# Sequence of zebrafish Thyroid Hormone Receptor alpha (TRa), thraa (gene 30670) (Q98867 whole entry, looked up, the tested form may be a part): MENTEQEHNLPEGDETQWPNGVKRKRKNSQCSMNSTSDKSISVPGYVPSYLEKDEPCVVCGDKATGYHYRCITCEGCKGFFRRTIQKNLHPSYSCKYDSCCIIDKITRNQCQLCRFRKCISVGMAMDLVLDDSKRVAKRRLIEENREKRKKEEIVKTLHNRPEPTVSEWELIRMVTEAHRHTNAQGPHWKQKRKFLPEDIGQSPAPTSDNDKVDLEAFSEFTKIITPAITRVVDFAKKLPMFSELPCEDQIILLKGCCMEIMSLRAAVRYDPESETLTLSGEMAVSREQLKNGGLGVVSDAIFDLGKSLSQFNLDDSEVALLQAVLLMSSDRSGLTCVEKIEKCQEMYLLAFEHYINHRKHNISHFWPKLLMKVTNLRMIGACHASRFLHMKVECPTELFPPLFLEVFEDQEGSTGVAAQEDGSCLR
# Outline: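 Transient transfection of human HepG2 with GAL4-UAS reporter units, then 24 h chemical treatment. RNA isolated, reverse-transcribed, PCR-amplified, FAM-labelled, HpaI-digested and run on capillary electrophoresis. Gain-of-signal relative to DMSO.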
# [11] = ATG_M_61_XSP2: Attagene TRANS-FACTORIAL Multi-Species (XSP2) HepG2 Assay for M61 Transcription Factor (Internal Marker) (AID 2283835; active = hit-call score of the fitted dose curve at least 0.9, where 1 is the maximum; inactive = score below 0.9;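 note: reporter mRNA of an internal background marker read by RT-PCR and capillary electrophoresis; active means a rise in signal above the DMSO baseline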)
# Outline: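 HepG2 cells transiently transfected with multiple GAL4-UAS reporter units; 3 nM 6-alpha-fluorotestosterone and 1.5 nM norgestrel present to stimulate androgen receptor. After 24 h compound exposure, reporter mRNA measured by RT-PCR and capillary electrophoresis fluorescence, gain-of-signal versus DMSO baseline.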
# [12] = molecular target: zebrafish Thyroid Hormone Receptor beta (TRb), thrb (gene 30607) (UniProt Q9PVE4); assay: ATG_zfTRb_XSP2: Attagene TRANS-FACTORIAL Multi-Species (XSP1) HepG2 Assay for zebrafish Thyroid Hormone Receptor beta (TRb) (AID 2283836)
# Sequence of zebrafish Thyroid Hormone Receptor beta (TRb), thrb (gene 30607) (Q9PVE4 whole entry, looked up, the tested form may be a part): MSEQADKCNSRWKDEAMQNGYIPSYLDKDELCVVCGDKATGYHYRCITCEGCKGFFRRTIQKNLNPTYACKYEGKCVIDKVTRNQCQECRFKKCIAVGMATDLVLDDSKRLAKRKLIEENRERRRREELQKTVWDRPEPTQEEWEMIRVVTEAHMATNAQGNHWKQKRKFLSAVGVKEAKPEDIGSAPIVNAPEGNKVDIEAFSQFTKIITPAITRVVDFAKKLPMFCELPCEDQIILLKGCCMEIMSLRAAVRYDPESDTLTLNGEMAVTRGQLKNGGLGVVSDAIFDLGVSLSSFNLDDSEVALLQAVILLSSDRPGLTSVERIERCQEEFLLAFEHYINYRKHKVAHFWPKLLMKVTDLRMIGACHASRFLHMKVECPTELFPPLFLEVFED
# Outline: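 Human liver HepG2, transient MRTU transfection (NR-Gal4 chimeras, GAL4-UAS reporters); 24 h compound exposure; total RNA → oligo(dT) RT → PCR → 6-FAM label → HpaI cut → CE fluorescence. DMSO = negative control/baseline.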
# [13] = molecular target: human Thyroid hormone Receptor alpha (TRa), THRA (gene 7067) (UniProt P10827); assay: ATG_hTRa_XSP2: Attagene TRANS-FACTORIAL Multi-Species (XSP2) HepG2 Assay for human Thyroid hormone Receptor alpha (TRa) (AID 2283838)
# Sequence of human Thyroid hormone Receptor alpha (TRa), THRA (gene 7067) (P10827 whole entry, looked up, the tested form may be a part): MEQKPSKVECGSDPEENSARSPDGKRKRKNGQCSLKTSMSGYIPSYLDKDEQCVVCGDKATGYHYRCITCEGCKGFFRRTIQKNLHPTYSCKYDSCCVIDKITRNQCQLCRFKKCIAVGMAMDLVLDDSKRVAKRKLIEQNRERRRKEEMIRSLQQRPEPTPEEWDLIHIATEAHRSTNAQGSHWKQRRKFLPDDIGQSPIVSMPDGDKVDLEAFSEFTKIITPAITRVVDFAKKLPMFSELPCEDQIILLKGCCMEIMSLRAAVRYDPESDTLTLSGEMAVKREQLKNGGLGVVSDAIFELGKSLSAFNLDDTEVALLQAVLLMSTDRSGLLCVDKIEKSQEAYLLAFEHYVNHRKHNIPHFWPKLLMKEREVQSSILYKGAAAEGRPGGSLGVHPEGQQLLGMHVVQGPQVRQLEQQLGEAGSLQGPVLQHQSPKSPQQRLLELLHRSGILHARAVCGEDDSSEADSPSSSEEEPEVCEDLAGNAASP
# Outline: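 HepG2 cells were transiently transfected with GAL4-UAS reporter units for chimeric human TRa-Gal4 and dosed for 24 hours, with 3 nM 6-alpha-fluorotestosterone and 1.5 nM norgestrel present. Reporter mRNA was quantified by RT-PCR, FAM labelling and capillary electrophoresis, with gain of signal fitted versus DMSO.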
# [14] = CEETOX_H295R_11DCORT_noMTC: CeeTox H295R High-throughput Steroidogenesis Assay for 11-Deoxycortisol (11DCORT), maximum tolerated concentration (MTC) filtered results only (AID 2283911; active = hit-call score of the fitted dose curve at least 0.9, where 1 is the maximum; inactive = score below 0.9); conditions: actives raise or lower the signal
# Outline: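 H295R, OECD 456-based; 10 uM forskolin 48 h → compound (0.1% DMSO) 48 h → medium extracted, 11DCORT by LC-MS/MS. Gain/loss vs DMSO control, all concentrations kept regardless of MTT viability.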
# [15] = CEETOX_H295R_OHPREG_noMTC: CeeTox H295R High-throughput Steroidogenesis Assay for OH-Pregnenolone (OHPREG), maximum tolerated concentration (MTC) filtered results only (AID 2283912; active = hit-call score of the fitted dose curve at least 0.9, where 1 is the maximum; inactive = score below 0.9); conditions: actives raise or lower the signal
# Outline: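 H295R human adrenal cells, forskolin-prestimulated (10 uM, 48 h), then exposed to test chemical in 0.1% DMSO for 48 h. 17alpha-hydroxypregnenolone in medium measured by HPLC-MS/MS after MTBE extraction; bidirectional fit versus DMSO, concentrations not MTC-filtered.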
# [16] = CEETOX_H295R_OHPROG_noMTC: CeeTox H295R High-throughput Steroidogenesis Assay for OH-Progesterone (OHPROG), maximum tolerated concentration (MTC) filtered results only (AID 2283914; active = hit-call score of the fitted dose curve at least 0.9, where 1 is the maximum; inactive = score below 0.9); conditions: actives raise or lower the signal
# Outline: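 H295R human adrenal cells prestimulated 48 h with 10 uM forskolin, then exposed 48 h to test chemical (0.1% DMSO final). Medium 17alpha-hydroxyprogesterone extracted with MTBE, quantified by HPLC-MS/MS; bidirectional fit versus DMSO, concentrations not MTC-filtered.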
# [17] = CEETOX_H295R_ANDR_noMTC: CeeTox H295R High-throughput Steroidogenesis Assay for Androstenedione (ANDR), maximum tolerated concentration (MTC) filtered results only (AID 2283915; active = hit-call score of the fitted dose curve at least 0.9, where 1 is the maximum; inactive = score below 0.9); conditions: actives raise or lower the signal
# Outline: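 H295R cells, passage 10 or below, prestimulated 48 h with 10 uM forskolin, then exposed 48 h to chemical in 0.1% DMSO. Medium androstenedione extracted with MTBE, quantified by HPLC-MS/MS; concentrations not MTC-filtered; bidirectional fit versus DMSO.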
smiles,measurement,setting,value
CCN=c1cc2oc3cc(NCC)c(C)cc3c(-c3ccccc3C(=O)OCC)c-2cc1C,AC50,[1],3.23 µM (active)
same,AC50,[2],30.8 µM (active)
CCCCCCCC/C=C\CCCCCCCC(=O)N(C)CC(=O)O,outcome,[2],inactive
CCN=C1C=CC(=C(c2ccc(N(CC)CC)cc2)c2ccc(N(CC)CC)cc2)c2ccccc21,AC50,[1],0.553 µM (active)
same,AC50,[2],10 µM (active)
O=C(c1ccccc1)c1ccc(O)cc1O,AC50,[3],3.76 µM (active)
same,AC50,[4],5.04 µM (active)
same,outcome,[5],inactive
same,AC50,[6],2.31 µM (active)
same,AC50,[7],2.73 µM (active)
same,outcome,[8],inactive
same,outcome,[9],inactive
same,outcome,[10],inactive
same,outcome,[11],inactive
same,outcome,[12],inactive
same,outcome,[13],inactive
same,outcome,[1],inactive
same,outcome,[2],inactive
OCCCC(F)(F)C(F)(F)C(F)(F)C(F)(F)C(F)(F)C(F)(F)C(F)(F)C(F)(F)F,outcome,[1],inactive
CC(C)Nc1ccc(NC(C)C)c2c1C(=O)c1ccccc1C2=O,outcome,[1],inactive
same,AC50,[2],15.3 µM (active)
Nc1c(Br)cc([N+](=O)[O-])cc1Br,outcome,[14],inactive
same,outcome,[15],inactive
same,AC50,[16],20.7 µM (active)
CCCCCCCCCc1ccc(OCCO)cc1,AC50,[1],7.03 µM (active)
same,AC50,[2],24.3 µM (active)
CCc1cc(Cc2cc(CC)c(N)c(CC)c2)cc(CC)c1N,AC50,[1],20 µM (active)
same,outcome,[2],inactive
CC(C)(C)c1cc(CCC(=O)NCCCCCCNC(=O)CCc2cc(C(C)(C)C)c(O)c(C(C)(C)C)c2)cc(C(C)(C)C)c1O,outcome,[14],inactive
same,outcome,[15],inactive
same,AC50,[16],0.203 µM (active)
same,outcome,[17],inactive
CCC(Cc1c(I)cc(I)c(N)c1I)C(=O)O (centres undefined),outcome,[1],inactive
same,outcome,[2],inactive

# Reference: PubChem BioAssay (EPA / NIEHS)
